Hits are enriched below; roughly 3% of the tested compounds scored in any of these assays.
BCR signal inh = inhibitors of chronic active B-cell receptor signaling | ABC-DLBCL IkBa-CBG/CBR reporter, luminescence ratio, 4 h | Potency, µM (top dose mostly 46.1 µM), for inactives: at the highest dose activity change, negative = inhibition, usual class: inhibitors | 340,000 tested, 0.05% active | AID 493014; active = well fitted inhibition curve with a large enough effect in the signal ratio, with a control signal flat, not every such curve was filed as active; inconclusive = small, poorly fitted or top-dose-only effect, or effect the other way, or a change in a side signal; the % refers to the signal ratio;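 also: potency is read from the fitted curve at half-maximal effect; plate controls were basal doxycycline-induced cells for no effect and cells given 10 µM MG132 for full effect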
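Cell line TMD8 (human ABC DLBCL), stably expressing tet-inducible CBG68-IkBa fusion and CBR; IMDM/0.5% FBS; cpd up to 46 uM; dox induction, 4 h, 37C/5% CO2; dual luminescence; green/red ratio; MG132 control.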
LDHA inh = blocks human lactate dehydrogenase A; activity change, % (values are at about 110 or 230 µM); 480,000 tested, 0.15% active; purified LDHA, NADH/diaphorase-resazurin fluorescence; stronger effect = lower value; P00338; in the data active = activity change below about -30%; inconclusive = mostly about -25% to -30%;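 also: plate controls were DMSO wells for no effect and wells without enzyme for full effect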
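Human LDH5 at 2 nM final in Tris HCl pH 7.4 with 0.06 mM NADH and 0.2 mM pyruvate, reacted 5 minutes at room temperature. Remaining NADH coupled via diaphorase/resazurin; resorufin fluorescence read at 0 and 20 minutes, normalized to enzyme-free and DMSO wells.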
12-LOX inh = ALOX12 (human) lipoxygenase inhibition; P18054; purified 12hLO, xylenol orange hydroperoxide absorbance; 580,000 tested, 1.1% active; Potency, µM (series often up to 108 µM), without a hit: at the highest dose activity change, negative = inhibition, usual class: inhibitors; active = well fitted inhibition curve with a large enough effect; inconclusive = small, poorly fitted or top-dose-only effect, or another doubt; inactive = no such curve, though single readings can be large or run the other way; also: potency is read from the fitted curve at half-maximal effect; % is scaled to controls: 0 for no effect and ±100 for the full control effect
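Purified human 12hLO at 150 nM in 25 mM Hepes, 0.01% Triton X-100, pH 7.0, preincubated 15 min at room temperature with compound. Reaction started with 40 uM arachidonic acid, 30 min at room temperature. Hydroperoxide measured by Fe-xylenol orange, 573/405 nm absorbance ratio.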
hERG WT inh = blocks the wildtype human KCNH2 potassium channel; Q12809; U2OS, BacMam KCNH2, thallium flux FluxOr; stronger effect = lower value; activity change, % at 1.84 µM; 340,000 tested, 0.37% active; AID 720551;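 active = maximum activity change below -70%; inconclusive = maximum activity change between -70% and -50%; inactive = maximum activity change above -50%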; also: % is scaled to controls: 0 for no effect and ±100 for the full control effect
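U2OS cells were transduced with wild-type KCNH2 virus (2.03 x 10^8 / mL) for 4 h at room temperature, then cultured overnight at 37 C. Thallium flux was read with FluxOr dye. Rate constants were normalized to DMSO controls.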
KCNH2 3.1 inh = inhibitors of human KCNH2 3.1 potassium channel isoform | 340,000 tested, 0.95% active | U2OS KCNH2 3.1, thallium flux FluxOr; stronger effect = lower value | activity change, % (tested at about 1.8 µM);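 active = maximum activity change below -70%; inconclusive = maximum activity change from -70% to -50%; inactive = maximum activity change above -50%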;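 also: thallium influx rate constant from kinetic fluorescence after stimulation buffer; % is scaled to controls: 0 for no effect and ±100 for the full control effect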
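Thallium flux via FluxOr fluorescence (Red40 quencher, 45 min loading) in U2OS cells virally expressing the KCNH2 3.1 isoform (1.77 x 10^8 /mL virus, overnight at 37 C). Rate constants from 2-min kinetic reads post-stimulation, normalised to positive and negative controls.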
ClpP mod = qHTS Assay for Activators of ClpP; purified B. subtilis ClpP, FRET peptide cleavage, 20 min; Potency, µM (top dose mostly 57.5 µM), for inactives: at the highest dose activity change, negative = active; 340,000 tested, 1.9% active; AID 651965, 2013; active = well fitted falling curve with a large enough effect; inconclusive = small, poorly fitted or top-dose-only effect; inactive = no such curve, though single readings can be large or run the other way; also: potency is read from the fitted curve at half-maximal effect; the source files actives as falling curves though it sought activators and does not explain the sign; nearly all actives have a fitted effect of over 65% in size
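FRET quenching reversal measured ClpP activation: 10 microg/mL B. subtilis ClpP at pH 8 with the FRET-FV decapeptide, read at 430 nm after 320 nm excitation. The 20-min minus 0-min signal was scaled between DMSO/no-enzyme wells and ADEP (5.8 microM final).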
Active calls of the source: *; i = inactive; ? = inconclusive; · = not tested or not shown; [ ] = remark or other dose.

SMILES | BCR signal inh | LDHA inh | 12-LOX inh | hERG WT inh | KCNH2 3.1 inh | ClpP mod
CCc1ccc(CNC(=O)c2sc3nc(C)nc(N4CCCC4)c3c2C)cc1 | · | -1 | -22% | · | · | ·
CCCCn1c(=O)nc2n(-c3ccccc3C)c3ccccc3cc-2c1=O | 1% | 2 | ? | 21 | -1 | 18µM*
CCOC(=O)CN1C(=O)N[C@@H](c2ccccc2)[C@H](C(C)=O)[C@H]1C | · | -1 | ? | -12 | -82* | 2%
O=C(O)c1cc(C2CC2)nc2c1c(=O)[nH]c(=O)n2C1CC1 | · | -6 | ? | · | · | ·
Cc1cc(C)c(CN2CCC3(Cc4ccccc4CNC3=O)C2)c(C)c1 (stereo not drawn) | · | · | 1µM* | · | · | ·
COc1ccc(N/C=C\C(=O)c2ccc(C)cc2)cc1OC | -10% | 5 | -18% | -22 | -141* | ·
COc1ccc(CNC(=O)C2CCCN(c3nnc(C)c4c(C)n(-c5ccc(C)cc5)nc34)C2)cc1 (stereo not drawn) | · | -3 | 7% | · | · | ?
O=C(O)CCCCCN1C(=O)CC(c2ccccc2)CC1=O | · | ? | -12% | · | · | ·
CCN(CC)c1ccc(C=Nc2ccc(Nc3ccccc3)cc2)cc1 | · | -2 | 20µM* | · | · | ·
O=C(CSc1ccc(Br)cc1)c1ccc(C2CCCCC2)cc1 | · | 1 | ? | · | · | ·
CCCn1c(=O)[nH]c(=O)c2c1nc(-c1ccc(OC)cc1)n2CCOC | · | -5 | -6% | · | · | ·
O=c1cc(-c2cccc(Br)c2)oc2ccc(Cl)cc12 | · | 4 | ? | · | · | ·
CCN1/C(=C/c2ccc3cc(C)ccc3[n+]2CC)Sc2cc(C)ccc21 | ? | ? | 35µM* | -2 | -20 | 2%
CCCC(=O)Nc1cccc(-c2nc3cc(C)c(C)cc3o2)c1 | ? | -5 | 19% | -3 | -9 | 22µM*
Cc1cccc(Cc2c(C)nc3c(C(=O)N4CCN(Cc5ccc6c(c5)OCO6)CC4)cnn3c2C)c1 | ? | -2 | -3% | 14 | -3 | 22µM*
Cc1ccccc1NC(=O)CN1C(=O)S/C(=C\c2cccn2-c2cccc(C(=O)O)c2)C1=O | 13% | -5 | 67% | 3 | 1 | -3%
COc1ccc2[nH]c(C)c(C(=O)CN3CCC(Cc4ccccc4)CC3)c2c1 | · | -2 | 25µM* | · | · | ·
COc1ccc(S(=O)(=O)N(C)C)cc1NC(=O)c1n[nH]c(=O)c2ccccc12 | · | -6 | ? | · | · | ·
CN(C)CCCNCC(=O)Nc1ccccc1N1CCOCC1 | 0% | -32* | ? | -1 | 3 | -3%
CCN1/C(=C2\C(=O)N(c3ccccc3)N=C2C)C=Cc2cc(C)ccc21 | ? | -1 | ? | 0 | -102* | ·
COc1cc(NC(=O)CN2CCN(CC(=O)Nc3ccc(F)cc3)CC2)cc(OC)c1 | · | -8 | -15% | · | · | -2%
COc1cccc(N(C(=O)Cn2nnc3ccccc32)C(C(=O)NCc2ccco2)c2cccnc2)c1 (stereo not drawn) | -1% | 1 | 139% | 11 | -4 | 35µM*
O=C1C(=C(c2ccccc2)c2ccccc2)C(Cl)C(Cl)(Cl)c2ccccc21 (stereo not drawn) | · | 97 | 10µM* | · | · | ·
Cc1cc2cc(NS(=O)(=O)c3ccc4ccccc4c3)ccc2[nH]1 | · | -6 | 10µM* | · | · | ·
Cc1ccccc1C1c2[nH]c3ccccc3c2C[C@H]2C(=O)N(C3CCN(Cc4ccccc4)CC3)CC(=O)N12 (stereo partly drawn) | -8% | · | -6% | · | · | ·
SMILES | BCR signal inh | LDHA inh | 12-LOX inh | hERG WT inh | KCNH2 3.1 inh | ClpP mod
CC(=O)Nc1nonc1-c1nc2ccccc2n1N(C(C)=O)C(C)=O | -2% | -21 | -10% | -3 | 4 | 28µM*
O=C1COc2ccc(OCc3ccccc3)nc2CN1Cc1ccccc1F | · | · | 0%[176 µM] | · | · | ·
CC(=O)Nc1ccc(-c2nc(N3CCCC3)sc2C)cc1 | · | 1 | 5.6µM* | · | · | ·
CCc1ccc(S(=O)(=O)N2CCN(c3ccc(NCc4ccccc4)nn3)CC2)cc1 | · | 5 | -18% | · | · | ·
O=C(NC1Cc2ccccc2C1)C1CC1 | · | 5 | 0% | · | · | ·
CC(=O)Nc1ccc(CN2CC(N(C)c3ccccc3C)C2)cc1 | · | · | 3%[176 µM] | · | · | ·
COc1ccc(C(=O)C=Cc2ccc(OCc3ccccc3)c(OC)c2)cc1OC | · | -11 | -22% | -11 | -72* | -21%
Cc1ccccc1C(=O)NC12CC3CC(CC(C3)C1)C2 | · | 6 | -22% | · | · | ·
COc1ccc(-c2ncccc2O)cc1 | -30% | -15 | 0% | 2 | 5 | 25µM*
COc1ccccc1N1CCN([C@@H]2[C@H](O)[C@H](CO)O[C@@H]2CNC(=O)c2ccccc2)CC1 | · | · | 22µM* | · | · | ·
Cc1ccc(-c2cc(C(=O)O)c3sc(N4CCCCC4)nc3n2)cc1 | ? | 1 | -18% | 2 | 7 | ?
O=C(CCl)Nc1ccccc1C(=O)NCc1ccccc1 | ? | -3 | 3% | -7 | -109* | -2%
Cc1ccc(-c2cc(C(=O)Nc3nccs3)c3ccccc3n2)o1 | ? | -3 | 1.4µM* | -4 | 13 | -10%
CC(C)(C)c1ccc(-c2nc(SCC(=O)Nc3ccc(Cl)cc3)[nH]c(=O)c2C#N)cc1 | · | -31* | ? | · | · | -4%
O=S(=O)(c1ccccc1)N(Cc1ccccc1)c1ccccn1 | -15% | 1 | -3% | -2 | 14 | -1%
CN1CCN(c2ccc(NC(=O)c3sc4ccccc4c3Cl)cc2)CC1 | 1% | -4 | -28% | -38 | -74* | -2%
COc1cc(/C=N/N(C)c2ccccc2)cc(Cl)c1O | ? | 7 | 16µM* | -2 | 14 | -2%
O=C(COC(=O)C1C=CCCC1)c1ccc(Cl)cc1 (stereo not drawn) | · | 1 | 3% | · | · | ·
COc1ccc2c(c1OC)C(=O)OC2Nc1nc2ccccc2s1 (stereo not drawn) | 16% | 0 | -1% | -8 | 9 | -3%
COc1ccc(OCc2n[nH]c(=S)n2-c2ccc(C)cc2)cc1 | ? | -1 | ? | 7 | 7 | 1%
CCOC(=O)Nc1cc(=O)c2ccccc2o1 | 0% | -1 | -27% | 18 | · | 32µM*
O=c1[nH]c(=S)[nH]c2sccc12 | 10% | -3 | 8.9µM* | -34 | -6 | ?
Cc1ccc(NC(=O)C2CCN(c3cc(C(F)(F)F)ncn3)CC2)cc1Cl | · | · | 9% | · | · | ·
CC1(C(=O)NC2COC2)CN(Cc2ccccc2)Cc2ccc(Nc3ccccc3)nc21 (stereo not drawn) | · | · | -9%[176 µM] | · | · | ·
NC(=S)NCCc1ccccc1 | · | -2 | ? | · | · | ·
Cc1nnc(-c2cc(C(=O)NCCN(C)C)ccn2)n1CCc1ccccc1 | · | · | -32%[176 µM] | · | · | ·
